Laboratory results reported in PubChem BioAssay.
Calls of active or inactive are those of the source.

Tests used:
[1] = small molecules captured by biotinylated probe aFSTL3 – biochemical, small-molecule microarray, fluorescence 635/667, stem cell growth factor project, primary screen (AID 1064); details: higher = more signal;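 also: measures binding of the biotinylated anti-FSTL3 antibody to printed compounds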
[2] = binders from COS7 lysate, DM2A8 probe, primary screen, torsin A project, cell lysate, small-molecule microarray, fluorescence 635/667 (AID 1065); details: higher = more signal, COS7 lysate expressing mutant human TOR1A
[3] = small molecules captured by biotinylated probe aFGF2 – biochemical, small-molecule microarray, fluorescence 635/667, stem cell growth factor project, primary screen (AID 1067); details: higher = more signal;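 also: measures binding of biotinylated aFGF2 protein to printed compounds on slides; z-score merges feature fluorescence and signal-to-noise across triplicate slides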
[4] = small molecules captured by biotinylated probe aFGF10 – biochemical, small-molecule microarray, fluorescence 635/667, stem cell growth factor project, primary screen (AID 1071); details: higher = more signal;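 also: score merges 667 nm spot intensity and signal to noise from triplicate slides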
[5] = target: Neurogenic locus notch homolog protein 2 (Homo sapiens) (UniProt Q04721); experiment: small molecules binding Notch2 protein – biochemical, small-molecule microarray, 635 nm fluorescence, stem cell growth factors, primary screen (AID 1073); details: higher = more signal
[6] = target: Pro-neuregulin-1, membrane-bound isoform (Homo sapiens) (UniProt Q02297); experiment: small molecules binding neuregulin-1 protein – biochemical, small-molecule microarray, fluorescence 635/667, psychiatric disease protein project, primary screen (AID 1075); details: NRG1 binding, 635 nm fluorescence, higher = more signal;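 also: score combines 667 nm spot fluorescence with signal to noise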
Pro-neuregulin-1, membrane-bound isoform (Homo sapiens), sequence (Q02297 whole entry, looked up, the tested form may be a part, canonical isoform): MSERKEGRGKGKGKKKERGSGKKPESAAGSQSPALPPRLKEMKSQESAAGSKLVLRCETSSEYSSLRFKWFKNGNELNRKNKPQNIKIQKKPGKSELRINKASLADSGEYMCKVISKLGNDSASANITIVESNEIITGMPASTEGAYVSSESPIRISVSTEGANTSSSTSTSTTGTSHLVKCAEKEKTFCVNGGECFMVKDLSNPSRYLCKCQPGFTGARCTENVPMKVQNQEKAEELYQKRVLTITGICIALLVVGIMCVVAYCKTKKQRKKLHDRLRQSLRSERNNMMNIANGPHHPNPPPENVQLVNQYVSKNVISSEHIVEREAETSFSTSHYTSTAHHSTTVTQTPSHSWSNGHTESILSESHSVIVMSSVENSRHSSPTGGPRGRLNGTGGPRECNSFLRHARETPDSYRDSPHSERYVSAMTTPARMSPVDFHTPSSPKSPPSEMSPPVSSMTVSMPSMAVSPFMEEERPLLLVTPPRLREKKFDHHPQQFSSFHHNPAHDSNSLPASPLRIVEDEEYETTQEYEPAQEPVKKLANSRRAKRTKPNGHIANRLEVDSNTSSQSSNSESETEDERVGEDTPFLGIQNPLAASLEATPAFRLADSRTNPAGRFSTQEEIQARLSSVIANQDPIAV

[7] = system: Neuregulin-1 EGF-like domain; experiment: small molecules binding NRG1 EGF domain – biochemical, small-molecule microarray, 635 nm fluorescence, primary screen (AID 1081); details: higher = more signal;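 also: binding of the protein to compounds printed on small-molecule microarray slides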
[8] = FRG1 expression reporter modulators in myotubes – cell-based, C2C12 myotubes, firefly/Renilla luciferase, luminescence, FRG1 inhibition for FSHD, primary screen (AID 1084); details: FRG1 promoter luciferase, higher = more signal, called active from +8 up or from −8 down
[9] = small molecules captured by biotinylated probe aFST – biochemical, small-molecule microarray, fluorescence 635/667, stem cell growth factor project, primary screen (AID 1086); details: higher = more signal;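 also: score merges 667 nm fluorescence with signal-to-noise of each printed compound spot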
[10] = binders of probe aHhip on microarray, primary screen, stem cell growth factor project, biochemical, small-molecule microarray, fluorescence 635/667 (AID 1087); details: higher = more signal;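 also: score merges spot fluorescence at 667nm with spot signal to noise ratio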
[11] = system: PRMT1 (protein arginine N-methyltransferase 1); experiment: small molecules binding arginine methyltransferase PRMT1 – biochemical, small-molecule microarray, 635 nm fluorescence, primary screen (AID 1088); details: higher = more signal;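 also: binding of Prmt1 protein to compounds spotted on small-molecule microarray slides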
[12] = growth effects on S. cerevisiae YJM789 – YJM789 clinical isolate, OD600, 24 h, basal, primary screen (AID 1089); details: higher = more signal, called active from +8 up or from −8 down;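 also: growth of clinical yeast isolate S. cerevisiae YJM 789 seeded 1000 cells per well; test concentration not given here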
[13] = S. pombe growth modifiers, basal conditions – strain 972, OD600, 24 h, no modulator, primary screen (AID 1090);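 also: basal condition with compound alone and no growth modifier present; test concentration not given here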; details: S. pombe 972 growth, higher = more signal, called active from +8 up or from −8 down
[14] = budding yeast growth modifiers under rapamycin – strain BY4716, OD600, 96 h, primary screen (AID 1091); also: test concentration not given here; details: S. cerevisiae BY4716 + rapamycin, higher = more signal, called active from +8 up or from −8 down
[15] = target: Torsin-1A-interacting protein 2 (Homo sapiens) (UniProt Q8NFQ8); experiment: small molecules binding lysate-expressed LULL1 – cell lysate, human LULL1 lysate, 635/667 nm fluorescence, primary screen (AID 1092); details: small-molecule microarray, hLULL1 lysate binding, 635 nm fluorescence; higher = more signal;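 also: probe is lysate of COS7 cells overexpressing human LULL1; score merges per-feature 667 nm fluorescence with signal-to-noise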
Torsin-1A-interacting protein 2 (Homo sapiens), sequence (Q8NFQ8 whole entry, looked up): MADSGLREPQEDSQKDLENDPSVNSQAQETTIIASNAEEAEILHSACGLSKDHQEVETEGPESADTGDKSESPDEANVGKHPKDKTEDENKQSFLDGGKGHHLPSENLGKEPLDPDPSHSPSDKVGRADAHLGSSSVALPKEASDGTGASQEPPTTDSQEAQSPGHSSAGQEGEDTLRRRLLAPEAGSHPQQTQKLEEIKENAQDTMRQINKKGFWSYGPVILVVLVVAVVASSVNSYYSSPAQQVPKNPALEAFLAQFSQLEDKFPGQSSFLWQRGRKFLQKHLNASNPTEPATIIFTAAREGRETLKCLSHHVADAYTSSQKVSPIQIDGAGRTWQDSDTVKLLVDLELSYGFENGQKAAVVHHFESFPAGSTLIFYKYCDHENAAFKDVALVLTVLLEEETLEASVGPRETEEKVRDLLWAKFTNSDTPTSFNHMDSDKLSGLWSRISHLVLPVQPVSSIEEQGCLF

[16] = optical density change of DRC41 E. coli – strain DRC41, OD650, 24 h, E. coli filamentation project, primary screen (AID 1093);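 also: MC1000 strain lacking acrAB efflux and sulA so SOS filamentation is blocked; test concentration not given here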; details: E. coli DRC41 growth, higher = more signal, called active from +8 up or from −8 down
[17] = probe aLefty2 binding to arrayed compounds – biochemical, biotinylated probe, 635/667 nm fluorescence, primary screen (AID 1094); details: small-molecule microarray, higher = more signal;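 also: score merges spot fluorescence near 667 nm with spot signal-to-noise ratio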
[18] = system: Noggin (protein binding on small-molecule microarray); experiment: small molecules binding Noggin protein – biochemical, 635/667 nm fluorescence, primary screen (AID 1095); details: 635 nm fluorescence, higher = more signal;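 also: score merges 667 nm feature fluorescence with signal to noise over triplicate slides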
[19] = target: Neurogenic locus notch homolog protein 3 (Homo sapiens) (UniProt Q9UM47); experiment: small molecules binding NOTCH3 protein – biochemical, 635/667 nm fluorescence, primary screen (AID 1096); details: small-molecule microarray, 635 nm fluorescence, higher = more signal
Neurogenic locus notch homolog protein 3 (Homo sapiens), sequence (Q9UM47 whole entry, looked up): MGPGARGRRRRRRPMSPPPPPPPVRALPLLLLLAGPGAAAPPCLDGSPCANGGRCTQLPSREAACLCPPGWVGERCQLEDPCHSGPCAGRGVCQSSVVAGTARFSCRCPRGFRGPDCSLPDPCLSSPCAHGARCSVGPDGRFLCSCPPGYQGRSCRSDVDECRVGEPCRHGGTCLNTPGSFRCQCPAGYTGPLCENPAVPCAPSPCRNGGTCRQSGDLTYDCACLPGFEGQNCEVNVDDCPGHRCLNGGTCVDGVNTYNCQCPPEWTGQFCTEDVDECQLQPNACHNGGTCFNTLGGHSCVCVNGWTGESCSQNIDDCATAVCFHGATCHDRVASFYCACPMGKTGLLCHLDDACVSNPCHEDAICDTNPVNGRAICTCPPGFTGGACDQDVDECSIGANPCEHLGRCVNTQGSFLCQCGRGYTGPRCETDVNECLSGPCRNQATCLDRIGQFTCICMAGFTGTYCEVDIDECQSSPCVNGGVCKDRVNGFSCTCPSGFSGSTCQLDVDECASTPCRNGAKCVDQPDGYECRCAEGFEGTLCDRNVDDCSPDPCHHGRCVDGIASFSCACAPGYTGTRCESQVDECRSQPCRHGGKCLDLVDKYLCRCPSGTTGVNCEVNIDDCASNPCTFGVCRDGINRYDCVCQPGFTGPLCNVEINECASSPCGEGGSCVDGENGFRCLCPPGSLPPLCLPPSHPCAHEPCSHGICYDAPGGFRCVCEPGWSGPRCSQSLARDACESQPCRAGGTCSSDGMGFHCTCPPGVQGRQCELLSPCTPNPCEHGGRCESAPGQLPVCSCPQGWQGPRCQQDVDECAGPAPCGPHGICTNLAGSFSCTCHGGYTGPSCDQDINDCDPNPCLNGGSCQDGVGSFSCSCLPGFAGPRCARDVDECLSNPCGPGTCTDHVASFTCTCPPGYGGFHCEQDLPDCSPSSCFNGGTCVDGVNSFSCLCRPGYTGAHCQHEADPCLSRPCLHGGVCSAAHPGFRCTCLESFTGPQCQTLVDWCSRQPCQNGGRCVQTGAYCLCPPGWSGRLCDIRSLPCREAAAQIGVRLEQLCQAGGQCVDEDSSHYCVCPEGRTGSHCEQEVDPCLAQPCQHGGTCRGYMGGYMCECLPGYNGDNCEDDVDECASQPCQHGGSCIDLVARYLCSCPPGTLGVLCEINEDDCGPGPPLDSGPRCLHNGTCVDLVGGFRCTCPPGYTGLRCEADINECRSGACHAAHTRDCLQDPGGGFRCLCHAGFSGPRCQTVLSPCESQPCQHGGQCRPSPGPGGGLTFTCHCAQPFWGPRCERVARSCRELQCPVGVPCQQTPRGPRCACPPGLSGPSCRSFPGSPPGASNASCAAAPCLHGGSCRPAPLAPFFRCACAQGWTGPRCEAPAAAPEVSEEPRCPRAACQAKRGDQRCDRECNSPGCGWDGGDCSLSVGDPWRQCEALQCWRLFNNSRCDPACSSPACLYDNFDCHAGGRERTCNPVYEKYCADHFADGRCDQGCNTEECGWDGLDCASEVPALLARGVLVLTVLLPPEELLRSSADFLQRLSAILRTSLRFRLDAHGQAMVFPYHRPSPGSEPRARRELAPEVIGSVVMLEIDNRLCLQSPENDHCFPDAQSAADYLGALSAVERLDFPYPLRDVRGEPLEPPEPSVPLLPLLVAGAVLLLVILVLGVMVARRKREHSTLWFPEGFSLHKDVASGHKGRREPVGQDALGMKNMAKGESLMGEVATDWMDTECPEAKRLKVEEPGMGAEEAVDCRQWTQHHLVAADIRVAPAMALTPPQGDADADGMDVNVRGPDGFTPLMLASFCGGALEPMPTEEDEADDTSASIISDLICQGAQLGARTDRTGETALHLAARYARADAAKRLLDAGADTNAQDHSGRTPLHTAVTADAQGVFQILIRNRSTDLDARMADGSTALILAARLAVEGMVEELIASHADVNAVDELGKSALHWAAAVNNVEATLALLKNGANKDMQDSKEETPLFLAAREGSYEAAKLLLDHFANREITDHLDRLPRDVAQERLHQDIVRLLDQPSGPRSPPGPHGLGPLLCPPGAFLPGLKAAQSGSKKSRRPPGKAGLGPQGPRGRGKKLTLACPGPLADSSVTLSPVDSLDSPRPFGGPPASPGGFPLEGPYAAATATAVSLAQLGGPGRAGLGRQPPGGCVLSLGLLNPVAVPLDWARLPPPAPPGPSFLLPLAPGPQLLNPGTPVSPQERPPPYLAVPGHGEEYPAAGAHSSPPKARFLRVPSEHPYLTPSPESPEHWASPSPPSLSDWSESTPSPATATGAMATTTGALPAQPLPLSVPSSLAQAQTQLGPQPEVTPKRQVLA

[20] = probe aEGFR binding to arrayed compounds – biochemical, biotinylated probe, 635/667 nm fluorescence, primary screen (AID 1097); details: small-molecule microarray, higher = more signal;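 also: probe is a biotinylated anti-EGFR antibody binding compounds printed on slides; score combines fluorescence near 667 nm and signal to noise of each spot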

| Structure (SMILES) | composite z-score [1] | composite z-score [2] | composite z-score [3] | composite z-score [4] | composite z-score [5] | composite z-score [6] | composite z-score [7] | z-score [8] | composite z-score [9] | composite z-score [10] | composite z-score [11] | z-score [12] | z-score [13] | z-score [14] | composite z-score [15] | z-score [16] | composite z-score [17] | composite z-score [18] | composite z-score [19] | composite z-score [20] |
| --- | --- | --- | --- | --- | --- | --- | --- | --- | --- | --- | --- | --- | --- | --- | --- | --- | --- | --- | --- | --- |
| COCCOC(=O)N1C(=O)[C@@]2(c3cc(C#Cc4ccc(OC)cc4)ccc31)[C@H](c1ccc(O)cc1)N1[C@H](c3ccccc3)[C@H](c3ccccc3)OC(=O)[C@H]1[C@@H]2C(=O)N1CCN(c2ncccn2)CC1 | -0.867 | 0.47 | -0.0225 | 0.381 | 0.846 | 0.467 | 1.13 | -0.431 (inactive) | 0.619 | -0.132 | 1.52 | 1.56 (inactive) | 1.16 (inactive) | 2.83 (inactive) | 2.44 | 1.15 (inactive) | 0.047 | 0.52 | 0.258 | 0.0746 |
| CN(C)CCCC[C@@H]1NC(=O)[C@@H]2C[C@H](C(=O)NCCCCCN)[C@H](c3ccc(O)cc3)N2C1=O | 0.591 | 0.137 | -0.043 | -0.285 | 0.235 | 2.23 | 0.293 | -0.926 (inactive) | 0.0993 | -0.0324 | 0.255 | 0.212 (inactive) | -0.977 (inactive) | 0.213 (inactive) | 2.6 | 0.0706 (inactive) | -0.0862 | -0.668 | -0.0504 | -0.075 |
| [N-]=[N+]=NCc1ccccc1C[C@]1(C(N)=O)N=C(c2ccc(OCCCO)cc2)O[C@H]1c1ccccc1N=[N+]=[N-] | 0.567 | -0.186 | -0.0085 | 0.665 | 0.997 | 1.3 | 1.12 | -1.4 (inactive) | 0.93 | 0.151 | 1.37 | 1.22 (inactive) | 1.29 (inactive) | 1.39 (inactive) | 2.84 | -0.0072 (inactive) | 0.175 | -0.433 | 0.616 | 0.268 |
| COc1ccc([Si](C)(C)[C@H]2[C@H](CCO)O[C@@]3(C(=O)N(Cc4ccccc4)c4ccc(N5C(=O)COc6ccccc65)cc43)[C@@H]2C)cc1 | 0.253 | -0.113 | -0.0692 | 0.264 | 0.167 | 1.06 | 0.487 | -1.69 (inactive) | 0.0228 | 0.357 | -0.171 | 0.773 (inactive) | -0.494 (inactive) | 5.54 (inactive) | 1.14 | 1.45 (inactive) | 0.0365 | 0.177 | 0.246 | -0.126 |
| COCCOC(=O)N1C(=O)[C@@]2(c3cc(C#CCCO)ccc31)[C@H](c1ccc(O)cc1)N1[C@H](c3ccccc3)[C@H](c3ccccc3)OC(=O)[C@H]1[C@@H]2C(=O)N1CCCCCCC1 | 2.58 | 1.07 | 0.2 | 1.04 | 1.33 | 0.853 | 1.14 | -0.73 (inactive) | 2 | 0.7 | 1.54 | 0.616 (inactive) | 0.948 (inactive) | 0.563 (inactive) | 2.86 | -0.16 (inactive) | 0.947 | 1.29 | 0.991 | 0.335 |
| NC(=O)NCC#Cc1ccc2c(c1)[C@]1(C(=O)N2)[C@H](c2ccc(O)cc2)N2[C@H](c3ccccc3)[C@H](c3ccccc3)OC(=O)[C@H]2[C@@H]1C(=O)N1CCN(c2ncccn2)CC1 | 0.687 | 0.585 | 0.0021 | 0.516 | 0.0269 | 0.302 | 0.562 | -1.09 (inactive) | 0.38 | -0.191 | 1.01 | 0.113 (inactive) | -0.923 (inactive) | 1.6 (inactive) | 1.45 | 1.1 (inactive) | 0.28 | -0.228 | -0.334 | 0.0193 |
| C=CCN1C(=O)[C@]2(COC(c3ccc(OCCCO)cc3)=N2)Cc2ccccc21 | 0.842 | 0.33 | 0.136 | 0.115 | 0.595 | 0.977 | 1.08 | -0.664 (inactive) | 0.258 | -0.3 | 1.36 | -2.32 (inactive) | -5.3 (inactive) | -1.78 (inactive) | 3.21 | 1.09 (inactive) | 0.0914 | 0.044 | 0.801 | -0.163 |
| COc1ccc([Si](C)(C)[C@H]2[C@H](CC(=O)N3CCC[C@H]3CO)O[C@@]3(C(=O)N(c4ccccc4)c4ccccc43)[C@@H]2C)cc1 | -0.371 | 0.509 | -0.17 | 0.134 | -0.568 | 0.0644 | 1.05 | -1.74 (inactive) | 0.0963 | -0.261 | 0.258 | -1.85 (inactive) | -0.841 (inactive) | -1.27 (inactive) | 0.958 | 2.45 (inactive) | -0.0651 | 0.285 | 0.125 | -0.15 |
| COc1ccc(C(O)C2C=CC3C(=O)N(c4ccccc4)C(=O)C3N2Nc2ccccc2)c2ccccc12 (stereo not given) | 0.782 | -0.141 | -0.0201 | 0.354 | 0.945 | 0.724 | 1.04 | -0.0953 (inactive) | 0.563 | -0.163 | 0.802 | -1.41 (inactive) | 1.81 (inactive) | -0.0303 (inactive) | 2.23 | -0.807 (inactive) | 0.189 | -0.659 | 0.459 | -0.0949 |
